Laboratory results as given in PubChem BioAssay (Tox21).
Where “and” joins values, the source holds several entries; their conditions need not be identical. Identical values can stand only once. Inconclusive results are not listed. A call without a number means that no potency is given here. Some structures have more than one record in an assay (separate samples or runs), and their calls can disagree. Calls of active or inactive are those of the source. Unless noted, calls follow the shape of the dose curve; as a rule, active = well fitted curve in the direction sought with a large enough effect in the repeat runs; inconclusive = weak or mixed curves; inactive = no such curve, though single readings can be large; an effect the other way counts as inactive or inconclusive.

Columns and labels:
[1] = qHTS assay to identify aromatase inhibitors - cell viability counter screen (AID 743084);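 also: cells stimulated with testosterone during compound exposure; nearly all actives have a fitted effect of over 55% in size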; also: potency is read from the fitted curve at half-maximal effect
[2] = target: Aryl hydrocarbon receptor (Homo sapiens) (UniProt P35869); experiment: qHTS assay to identify small molecule that activate the aryl hydrocarbon receptor (AhR) signaling pathway (AID 743085);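 also: HG2L7.5c1 human HepG2 liver cells with stably integrated DRE-driven firefly reporter; series mostly up to about 70 µM; nearly all actives have a fitted effect of over 15% in size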
Aryl hydrocarbon receptor (Homo sapiens), sequence (P35869 whole entry, looked up): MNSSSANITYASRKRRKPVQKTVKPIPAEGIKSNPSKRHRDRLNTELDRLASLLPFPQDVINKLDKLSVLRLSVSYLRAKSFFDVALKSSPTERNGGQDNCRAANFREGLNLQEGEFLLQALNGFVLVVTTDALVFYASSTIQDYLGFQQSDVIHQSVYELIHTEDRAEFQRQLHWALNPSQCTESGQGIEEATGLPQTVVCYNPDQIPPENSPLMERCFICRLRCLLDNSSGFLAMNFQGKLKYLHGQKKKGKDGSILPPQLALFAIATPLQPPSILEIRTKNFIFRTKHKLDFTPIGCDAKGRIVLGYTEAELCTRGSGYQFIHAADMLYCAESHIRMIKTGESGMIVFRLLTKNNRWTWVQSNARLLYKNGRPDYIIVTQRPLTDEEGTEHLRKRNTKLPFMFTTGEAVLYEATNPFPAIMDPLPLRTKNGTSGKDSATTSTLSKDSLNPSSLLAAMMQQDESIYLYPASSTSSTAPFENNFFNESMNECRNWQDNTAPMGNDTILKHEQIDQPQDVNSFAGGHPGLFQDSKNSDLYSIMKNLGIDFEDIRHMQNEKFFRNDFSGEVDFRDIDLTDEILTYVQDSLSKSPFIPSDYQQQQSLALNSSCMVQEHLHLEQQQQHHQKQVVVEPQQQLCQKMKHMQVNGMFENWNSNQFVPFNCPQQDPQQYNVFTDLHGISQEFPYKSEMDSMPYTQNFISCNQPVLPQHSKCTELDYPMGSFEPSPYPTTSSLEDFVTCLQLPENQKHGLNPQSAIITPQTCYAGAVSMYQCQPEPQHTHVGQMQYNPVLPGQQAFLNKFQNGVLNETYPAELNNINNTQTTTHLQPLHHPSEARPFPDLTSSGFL
Procedure, shortened: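 Luminescence (ONE-Glo) from a dioxin-responsive-element luciferase reporter in HG2L7.5c1 HepG2 cells after 24 hr compound exposure at 37C; viability measured by CellTiter-Fluor fluorescence beforehand.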

[3] = target: Peroxisome proliferator-activated receptor gamma (Homo sapiens) (UniProt P37231); experiment: qHTS assay to identify small molecule agonists of the peroxisome proliferator-activated receptor gamma (PPARg) signaling pathway (AID 743094; active = well fitted activation curve with a large enough effect in the signal ratio in the repeat runs, not every such curve was filed as active; the % refers to the signal ratio; also: potency is read from the fitted curve at half-maximal effect)
Peroxisome proliferator-activated receptor gamma (Homo sapiens), sequence (P37231 whole entry, looked up): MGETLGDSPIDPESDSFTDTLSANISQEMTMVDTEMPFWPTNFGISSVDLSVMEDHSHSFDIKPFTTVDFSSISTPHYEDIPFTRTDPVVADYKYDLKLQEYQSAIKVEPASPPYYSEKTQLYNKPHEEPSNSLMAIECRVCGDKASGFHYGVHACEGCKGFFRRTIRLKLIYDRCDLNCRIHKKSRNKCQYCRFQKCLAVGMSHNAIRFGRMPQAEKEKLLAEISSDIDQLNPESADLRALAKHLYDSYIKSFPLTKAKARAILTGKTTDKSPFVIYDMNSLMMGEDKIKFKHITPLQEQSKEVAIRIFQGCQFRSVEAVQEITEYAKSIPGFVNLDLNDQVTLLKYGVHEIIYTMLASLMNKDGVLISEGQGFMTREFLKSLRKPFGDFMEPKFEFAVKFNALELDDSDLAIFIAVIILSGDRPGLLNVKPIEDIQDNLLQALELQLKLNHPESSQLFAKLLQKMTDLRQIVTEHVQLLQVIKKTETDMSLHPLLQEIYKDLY
Procedure, shortened: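 Cell-based bla reporter, HEK293H background, PPARg-driven UAS. Pre-incubation 5 h, 37C, 5% CO2. Compound 17 h, 37C. Substrate 1 h RT; fluorescence.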

[4] = target: Peroxisome proliferator-activated receptor gamma (Homo sapiens) (UniProt P37231); experiment: qHTS assay to identify small molecule antagonists of the peroxisome proliferator-activated receptor gamma (PPARg) signaling pathway (AID 743191; calls by dose curve; also: series mostly up to about 63 µM; nearly all actives have a fitted effect of over 30% in size)
Procedure, shortened: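 GeneBLAzer PPARg UAS-bla HEK293H cells carrying a UAS-driven beta-lactamase reporter were plated at 3000 cells/well, preincubated 5 h at 37C, then given compound for 17 h at 37C; LiveBLAzer B/G FRET substrate was read after 1 h at room temperature.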

[5] = qHTS assay to identify small molecule antagonists of the peroxisome proliferator-activated receptor gamma (PPARg) signaling pathway - cell viability counter screen (AID 743194); also: nearly all actives have a fitted effect of over 55% in size
Procedure, shortened: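 PPARg-UAS-bla HEK293H cells were plated, rested 5 h at 37 C, then treated with compounds plus rosiglitazone (50 nM final) for 17 h at 37 C; viability was then read by CellTiter-Glo luminescence after 30 min at room temperature.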

[6] = qHTS assay for small molecule agonists of the antioxidant response element (ARE) signaling pathway - cell viability counter screen (AID 743203; calls by dose curve; also: nearly all actives have a fitted effect of over 55% in size; also: potency is read from the fitted curve at half-maximal effect)
Procedure, shortened: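 Measured in the same wells as the beta-lactamase ARE reporter, this read-out is CellTiter-Glo luminescence from HepG2 ARE-bla cells given compounds for 16 hrs.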

[7] = qHTS assay for small molecule activators of the heat shock response signaling pathway - cell viability counter screen (AID 743209); also: nearly all actives have a fitted effect of over 50% in size; also: potency is read from the fitted curve at half-maximal effect
Procedure, shortened: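 Same-well multiplex: after 2.5 h room-temperature incubation with LiveBLAzer B/G substrate and fluorescence reading, CellTiter-Glo reagent was added to HSE-bla HeLa cells that had received compound for 5 h at 37 C; luminescence read after 30 min.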

[8] = target: Peroxisome proliferator-activated receptor delta (Homo sapiens) (UniProt Q03181); experiment: qHTS assay to identify small molecule agonists of the peroxisome proliferator-activated receptor delta (PPARd) signaling pathway (AID 743212; calls by dose curve; also: potency is read from the fitted curve at half-maximal effect)
Peroxisome proliferator-activated receptor delta (Homo sapiens), sequence (Q03181 whole entry, looked up): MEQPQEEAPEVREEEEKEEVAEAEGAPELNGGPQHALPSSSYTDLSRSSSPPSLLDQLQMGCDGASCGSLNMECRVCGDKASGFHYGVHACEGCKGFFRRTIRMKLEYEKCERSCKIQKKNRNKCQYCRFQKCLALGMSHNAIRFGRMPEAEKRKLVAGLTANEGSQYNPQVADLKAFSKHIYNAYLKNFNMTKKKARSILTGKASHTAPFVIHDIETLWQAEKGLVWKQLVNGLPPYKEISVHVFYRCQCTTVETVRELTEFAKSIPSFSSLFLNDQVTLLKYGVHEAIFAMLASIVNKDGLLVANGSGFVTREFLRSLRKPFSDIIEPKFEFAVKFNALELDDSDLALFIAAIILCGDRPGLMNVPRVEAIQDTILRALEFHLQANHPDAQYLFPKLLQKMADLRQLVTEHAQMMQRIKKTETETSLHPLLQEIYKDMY
Procedure, shortened: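 Beta-lactamase reporter read by fluorescence (LiveBLAzer B/G FRET, 2 h, room temperature). Test agents, in DMSO, incubated at 37 C with PPARd-bla HEK293H cells.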

[9] = qHTS assay to identify small molecule antagonists of the peroxisome proliferator-activated receptor delta (PPARd) signaling pathway - cell viability counter screen (AID 743213); also: nearly all actives have a fitted effect of over 50% in size; also: potency is read from the fitted curve at half-maximal effect
Procedure, shortened: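 HEK293H PPARd UAS-bla cells, 5 h pre-incubation, compound + L165041 300 nM final, 17 h 37 C; B/G FRET substrate 2 h RT; then CellTiter-Glo 30 min RT, luminescence.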

[10] = target: Peroxisome proliferator-activated receptor delta (Homo sapiens) (UniProt Q03181); experiment: qHTS assay to identify small molecule antagonists of the peroxisome proliferator-activated receptor delta (PPARd) signaling pathway (AID 743215; active = well fitted inhibition curve with a large enough effect in the signal ratio in the repeat runs, not every such curve was filed as active; the % refers to the signal ratio;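 also: cells stimulated with agonist L165041 at 300 nM final during compound exposure; series mostly up to about 62 µM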)
Procedure, shortened: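 Fluorescence from cleaved LiveBLAzer B/G FRET substrate (2 h, room temperature) reports PPARd-driven beta-lactamase in HEK293H UAS-bla cells. Cells had been treated 17 h at 37 C with compound plus 300 nM final L165041.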

[11] = qHTS assay to identify small molecule agonists of the farnesoid-X-receptor (FXR) signaling pathway - cell viability counter screen (AID 743218); also: nearly all actives have a fitted effect of over 45% in size
Procedure, shortened: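 Readout: CellTiter-Glo luminescence, 30 min RT, multiplexed after the FXR-bla FRET reading. HEK 293T FXR-UAS-bla cells received compound 5 h post-plating and were incubated 16 h at 37 C.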

[12] = qHTS assay to identify small molecule antagonists of the farnesoid-X-receptor (FXR) signaling pathway - cell viability counter screen (AID 743221; active = well fitted cell-killing curve with a large enough effect in the repeat runs, not every such curve was filed as active; also: nearly all actives have a fitted effect of over 50% in size)
Procedure, shortened: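 Cytotoxicity counter screen run in the FXR-bla reporter wells: HEK 293T cells exposed to compound with 50 uM (final) chenodeoxycholic acid for 16 h, 37 C, then viability measured by CellTiter-Glo luminescence after 30 min, room temperature.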

[13] = qHTS assay to identify small molecule that activate the aryl hydrocarbon receptor (AhR) signaling pathway - cell viability counter screen (AID 743086);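 also: HepG2 liver cells carrying the AhR DRE luciferase reporter; series mostly up to about 70 µM; nearly all actives have a fitted effect of over 45% in size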
Procedure, shortened: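 HepG2-AhR-luc (HG2L7.5c1) cells, 4000/well, were preincubated 5 h at 37C, exposed to compound in qHTS format for 24 hr at 37C, then given CellTiter-Fluor for 30 min; viability was read as fluorescence in the reporter wells.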

[14] = qHTS assay to identify small molecule agonists of the peroxisome proliferator-activated receptor delta (PPARd) signaling pathway - cell viability counter screen (AID 743211); also: nearly all actives have a fitted effect of over 55% in size; also: potency is read from the fitted curve at half-maximal effect
Procedure, shortened: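 Viability was measured as CellTiter-Glo luminescence (30 min, room temperature) in the same wells as the beta-lactamase readout. GeneBLAzer PPARd UAS-bla HEK293H cells received compound after 5 h plating and were incubated 17 h at 37 C.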

[15] = qHTS assay for small molecule agonists of the antioxidant response element (ARE) signaling pathway (AID 743202; active = well fitted activation curve with a large enough effect in the signal ratio in the repeat runs, not every such curve was filed as active; the % refers to the signal ratio; also: potency is read from the fitted curve at half-maximal effect)
Procedure, shortened: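 Following a 16 h, 37 C exposure of reporter HepG2 cells (ARE-driven beta-lactamase, 2,000 cells/well) to compounds, FRET substrate was applied for 2 h at room temperature and fluorescence intensity recorded.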

[16] = qHTS assay for small molecule activators of the heat shock response signaling pathway (AID 743210; active = well fitted activation curve with a large enough effect in the signal ratio in the repeat runs, with a control signal flat, not every such curve was filed as active; the % refers to the signal ratio; also: series mostly up to about 63 µM)
Procedure, shortened: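 Heat shock element–beta-lactamase HeLa reporter cells; qHTS with compounds for 5 h at 37 C; detection by FRET substrate fluorescence after 2.5 h at RT.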

[17] = target: Vitamin D3 receptor (Homo sapiens) (UniProt P11473); experiment: qHTS assay to identify small molecule agonists of the vitamin D receptor (VDR) signaling pathway (AID 743222; calls by dose curve)
Vitamin D3 receptor (Homo sapiens), sequence (P11473 whole entry, looked up): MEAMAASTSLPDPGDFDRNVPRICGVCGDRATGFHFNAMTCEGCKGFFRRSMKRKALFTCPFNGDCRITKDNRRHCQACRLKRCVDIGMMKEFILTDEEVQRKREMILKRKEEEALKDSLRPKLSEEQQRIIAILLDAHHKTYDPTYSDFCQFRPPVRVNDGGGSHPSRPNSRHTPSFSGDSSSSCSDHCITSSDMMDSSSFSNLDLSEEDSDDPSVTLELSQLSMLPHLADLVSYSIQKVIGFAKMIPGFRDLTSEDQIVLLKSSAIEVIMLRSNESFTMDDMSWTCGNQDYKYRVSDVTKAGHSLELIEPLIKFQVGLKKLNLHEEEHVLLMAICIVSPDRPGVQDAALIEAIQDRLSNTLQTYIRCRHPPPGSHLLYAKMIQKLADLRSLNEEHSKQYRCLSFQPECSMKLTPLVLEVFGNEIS
Procedure, shortened: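 Following 4 h attachment at 37C, VDR-bla cells (2,000 per well) received DMSO-dissolved compounds or controls. After 16 h incubation, LiveBLAzer B/G FRET substrate was added and fluorescence read 2 h later at room temperature.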

[18] = target: Vitamin D3 receptor (Homo sapiens) (UniProt P11473); experiment: qHTS assay to identify small molecule antagonists of the vitamin D receptor (VDR) signaling pathway (AID 743223; active = well fitted inhibition curve with a large enough effect in the signal ratio in the repeat runs, not every such curve was filed as active; the % refers to the signal ratio)
Procedure, shortened: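 Antagonist mode: compound added to VDR-bla cells alongside agonist 1alpha,25-dihydroxyvitamin D3 (3 nM final), incubation 16 h at 37C. Read-out is LiveBLAzer FRET fluorescence, 2 h at room temperature.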

[19] = target: Bile acid receptor (Homo sapiens) (UniProt Q96RI1); experiment: qHTS assay to identify small molecule antagonists of the farnesoid-X-receptor (FXR) signaling pathway (AID 743217; active = well fitted inhibition curve with a large enough effect in the signal ratio in the repeat runs, not every such curve was filed as active; the % refers to the signal ratio)
Bile acid receptor (Homo sapiens), sequence (Q96RI1 whole entry, looked up): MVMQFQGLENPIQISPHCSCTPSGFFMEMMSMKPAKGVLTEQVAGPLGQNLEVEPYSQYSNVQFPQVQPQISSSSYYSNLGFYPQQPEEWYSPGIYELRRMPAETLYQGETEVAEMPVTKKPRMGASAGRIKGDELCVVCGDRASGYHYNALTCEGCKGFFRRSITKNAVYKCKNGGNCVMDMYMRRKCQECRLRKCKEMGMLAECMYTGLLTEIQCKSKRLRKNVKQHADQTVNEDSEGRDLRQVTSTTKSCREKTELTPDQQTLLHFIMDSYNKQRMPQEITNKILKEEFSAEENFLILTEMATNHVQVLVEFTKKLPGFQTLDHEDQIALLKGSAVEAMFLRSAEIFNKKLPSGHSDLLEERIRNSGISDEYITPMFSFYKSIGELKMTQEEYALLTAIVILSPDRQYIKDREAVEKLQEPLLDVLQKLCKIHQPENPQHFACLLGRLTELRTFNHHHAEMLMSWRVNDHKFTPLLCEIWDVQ
Procedure, shortened: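 FRET fluorescence after 2 h room-temperature LiveBLAzer loading gives the readout. Prior step: FXR-bla HEK 293T cells, seeded and incubated 5 h, received test compounds plus 50 uM final CDCA for 16 h at 37 °C.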

[20] = target: Bile acid receptor (Homo sapiens) (UniProt Q96RI1); experiment: qHTS assay to identify small molecule agonists of the farnesoid-X-receptor (FXR) signaling pathway (AID 743220; active = well fitted activation curve with a large enough effect in the signal ratio in the repeat runs, not every such curve was filed as active; the % refers to the signal ratio)
Procedure, shortened: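 FXR-UAS-bla HEK 293T cells carrying a UAS-driven beta-lactamase reporter were plated for 5 h at 37C/5% CO2, then exposed to DMSO-dissolved Tox21 10K compounds for 16 h at 37C. A LiveBLAzer B/G FRET substrate was loaded for 2 h at room temperature before fluorescence reading.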

SMILES | Potency [1] | Potency [2] | Potency [3] | Potency [4] | Potency [5] | Potency [6] | Potency [7] | Potency [8] | Potency [9] | Potency [10] | Potency [11] | Potency [12] | Potency [13] | Potency [14] | Potency [15] | Potency [16] | Potency [17] | outcome [18] | Potency [19] | Potency [20]
Nc1ccc(S(=O)(=O)Nc2ccccc2)cc1 | inactive | inactive | inactive | inactive | inactive | inactive | inactive | inactive | inactive | inactive | inactive | inactive |  |  |  |  |  |  |  | 
CCCCc1ncc(/C=C(\Cc2cccs2)C(=O)O)n1Cc1ccc(C(=O)O)cc1 | inactive | inactive |  |  | inactive |  | inactive |  | inactive |  | inactive | inactive | inactive | inactive |  |  |  |  |  | 
C=CC1CC2C=CC1C2 (stereo unspecified) | inactive | inactive | inactive |  | inactive | inactive | inactive | inactive |  |  |  | inactive |  | inactive | inactive | inactive | inactive | inactive |  | 
ClCCOCCOCCCl | inactive | inactive | inactive | inactive | inactive | inactive | inactive | inactive | inactive |  | inactive | inactive |  | inactive | inactive | inactive | inactive |  |  | 
C=CC(=O)OCCOCCOCCOCCOC(=O)C=C | 13.8 µM (active) and 19.2 µM (active) | inactive |  |  | inactive | inactive | 34.8 µM (active) |  | inactive |  |  | inactive |  | 54.4 µM (active) | 24.5 µM (active) and 27.1 µM (active) |  |  |  |  | 
CN(C)C(=O)NC1(c2ccccc2)CCN(CC[C@@]2(c3ccc(F)c(F)c3)CN(C(=O)c3ccccc3)CCO2)CC1 | inactive | inactive |  | inactive | inactive | inactive | inactive | inactive | inactive | inactive |  | inactive |  |  |  | inactive |  |  | inactive | inactive
CCCCCCCC#N | inactive |  | inactive | inactive | inactive | inactive |  | inactive |  |  | inactive | inactive | inactive | inactive |  |  |  | inactive |  | 
CCCn1cnc2c1c(=O)n(CCCCC(C)=O)c(=O)n2C | inactive | inactive | inactive |  | inactive | inactive | inactive | inactive | inactive | inactive | inactive | inactive |  |  |  | inactive | inactive | inactive | inactive | inactive
CCN(CC)CCNC(=O)c1cc(Br)c(N)cc1OC | inactive |  | inactive | inactive | inactive | inactive | inactive | inactive |  |  | inactive | inactive | inactive | inactive |  | inactive | inactive |  |  | 
Cc1oc(-c2ccccc2)nc1CCOc1cccc2c1ccn2CCC(=O)O | 27.3 µM (active) | inactive | 0.0174 µM (active) |  | inactive | inactive | inactive | 8.71 µM (active) | inactive | inactive |  | inactive |  | inactive |  | inactive | inactive |  |  | 
OCCN1CCN(CCCN2c3ccccc3C=Cc3ccccc32)CC1 | 29.8 µM (active) and inactive | inactive |  |  |  | inactive | inactive | inactive |  |  | inactive |  |  | inactive | inactive |  |  |  |  | 
CCN(CC)CCOC(=O)C(c1ccccc1)C1CCCCC1 (stereo unspecified) | inactive |  | inactive | inactive |  | inactive | inactive |  |  |  |  | inactive | inactive |  | inactive |  | inactive | inactive |  | 
c1cc(CCCc2ccncc2)ccn1 | inactive |  | inactive |  | inactive | inactive | inactive | inactive | inactive | inactive | inactive | inactive | inactive | inactive | inactive | inactive | inactive | inactive |  | 
C=C(C)C(=O)OCCO | inactive | inactive | inactive |  | inactive | inactive | inactive | inactive | inactive | inactive | inactive | inactive |  | inactive |  | inactive | inactive | inactive | inactive | inactive
CCCNCC(O)COc1ccccc1C(=O)CCc1ccccc1 (stereo unspecified) | inactive | inactive |  |  | inactive | inactive | inactive |  |  |  |  | inactive |  |  |  | inactive | inactive | inactive |  | 
C=CC(=O)OCCOc1ccccc1 | inactive | inactive |  |  | inactive | inactive | 19.5 µM (active) |  | inactive |  |  | inactive |  |  |  |  |  | inactive |  | 
CCCCc1nc2cccnc2n1Cc1ccc(-c2ccccc2-c2nnn[nH]2)cc1 | 54.5 µM (active) | inactive | 5.49 µM (active) |  | inactive | inactive | inactive |  | inactive |  | inactive | inactive |  | inactive |  |  | inactive |  |  | 
CNCCCCOc1ccccc1Cc1ccccc1 | inactive | inactive | inactive |  | inactive | 29.8 µM (active) | inactive |  | 13.3 µM (active) |  |  |  |  |  |  | inactive | inactive |  |  | inactive
Clc1ccc(Cn2c(CN3CCCC3)nc3ccccc32)cc1 | inactive | inactive | inactive |  | inactive | inactive | inactive |  |  |  |  |  |  | 29.8 µM (active) |  |  |  | inactive |  | 
